The text below walks through data of PubChem BioAssay (NCI).

SMILES strings stand for the structures. This is part of a sample that, as a whole, favours compounds with a hit. Of some 83,000 tested, about 20% had one in any assay.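 In brief: 96-well plates, 48 h treatment, single concentration, percent growth endpoint.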 Unmarked numbers belong to inactive results. Calls of active or inactive are those of the source. Rule for the calls: active = growth percent below 10; inactive = the rest.

Holding throughout (assay): NCI-60 one-dose screen, 48 h (100 = growth as untreated, 0 = no growth, -100 = all killed)
One test has as its system HCT-15 colon. To be noted: 10 µM unless noted.
The test system of the next test is HT29 colon. To be noted: 10 µM unless noted.
Another test concerns SNB-75 CNS. To be noted: 10 µM unless noted.
The test system of the next test is SNB-19 CNS. To be noted: 10 µM unless noted.
Another test relates to U251 CNS. To be noted: 10 µM unless noted.
The next test deals with PC-3 prostate. To be noted: 10 µM unless noted.
A further test deals with SK-MEL-5 melanoma. To be noted: 10 µM unless noted.
A further test deals with UACC-62 melanoma. To be noted: 10 µM unless noted.
A further test relates to LOX IMVI melanoma. To be noted: 10 µM unless noted.
For the next test, the system named is SK-MEL-28 melanoma. To be noted: 10 µM unless noted.
For the next test, the system named is SK-MEL-2 melanoma. To be noted: 10 µM.
The subject of the next test is EKVX NSCLC. To be noted: 10 µM unless noted.
A further test deals with SN12C renal. To be noted: 10 µM unless noted.
The next test has as its system UO-31 renal. To be noted: 10 µM unless noted.
A further test deals with TK-10 renal. To be noted: 10 µM unless noted.
A further test concerns ACHN renal. To be noted: 10 µM unless noted.
The test system of the next test is A498 renal. To be noted: 10 µM unless noted.
In a further test the test system is CCRF-CEM leukemia. To be noted: 10 µM unless noted.
For the next test, the system named is MOLT-4 leukemia. To be noted: 10 µM unless noted.

On to `O=c1nc2c(-c3nc4ccccc4s3)n[nH]n2c2sc3c(c12)CCCC3`, for which the growth in the test with HCT-15 colon was 64%; with HT29 colon it was 111%; in the test with SNB-75 CNS it was 104%; with SNB-19 CNS it was 101%; with U251 CNS, 86.5%; in the test on PC-3 prostate it was 79.6%. Besides, the growth was 101% with SK-MEL-5 melanoma; 92.7% in the test on UACC-62 melanoma; 96.9% with LOX IMVI melanoma; 114% in the test with SK-MEL-28 melanoma; 112% in the test on SK-MEL-2 melanoma; 92% in the test with EKVX NSCLC. For the same compound, the growth in the test on SN12C renal is 97.1%; in the test with UO-31 renal it was 75.4%; with TK-10 renal, 147%; with ACHN renal, 105%; in the test with A498 renal, 103%; in the test with CCRF-CEM leukemia, 79.8%. In the test with MOLT-4 leukemia, the growth is 98.6%.
Turning to `CC(=O)C(C(C)=O)C(c1ccccc1)C(C(C)=O)C(C)=O`, the growth in the test with HCT-15 colon is 100%; in the test with HT29 colon, 98.5%; in the test on SNB-75 CNS it was 95.1%; in the test on SNB-19 CNS, 102%; with U251 CNS, 93.5%; with PC-3 prostate, 89.8%. The growth with SK-MEL-5 melanoma is 97.2%; in the test with UACC-62 melanoma, 98.2%; in the test with LOX IMVI melanoma, 94.4%; in the test on SK-MEL-28 melanoma, 103%; in the test on SK-MEL-2 melanoma, 100%; in the test on EKVX NSCLC, 96.9%. For the same compound, the growth in the test on SN12C renal was 98.9%; in the test on UO-31 renal, 90.9%; in the test with TK-10 renal, 98.1%; in the test on ACHN renal it was 106%; in the test with A498 renal, 105%; in the test on CCRF-CEM leukemia, 93.5%. Moreover, in the test on MOLT-4 leukemia, the growth is 104%.
In the case of `CCc1ccc(/C=C/c2ccc(O)c3ncccc23)[n+](C)c1`, the growth is 85% in the test with HCT-15 colon; 50.9% in the test with HT29 colon; 48.1% with SNB-75 CNS; 41.1% with SNB-19 CNS; 25.9% in the test on U251 CNS; 61.3% in the test on PC-3 prostate. Besides, the growth was 26.3% in the test on SK-MEL-5 melanoma; 35.7% in the test with UACC-62 melanoma; 55.6% in the test with LOX IMVI melanoma; 60.7% in the test on SK-MEL-28 melanoma; 78.4% in the test with SK-MEL-2 melanoma; 47% in the test on EKVX NSCLC. Besides, the growth in the test on SN12C renal is 31.4%; in the test with UO-31 renal, 27.1%; in the test with TK-10 renal, 85.5%; in the test on ACHN renal, 89.3%; in the test on A498 renal, 29.6%; in the test on CCRF-CEM leukemia, 22.8%. For the same compound, in the test with MOLT-4 leukemia, the growth is 7.81% (active).
Turning to `CC(C)OP(=O)(CCC(=O)c1c[nH]c2ccccc12)OC(C)C`, the growth in the test with HCT-15 colon was 104%; in the test on HT29 colon it was 97.2%; in the test with SNB-75 CNS, 82.6%; in the test on SNB-19 CNS it was 104%; in the test on U251 CNS, 90.1%; in the test with PC-3 prostate, 73.2%. The growth was 110% in the test with SK-MEL-5 melanoma; 97% in the test with UACC-62 melanoma; 96.2% in the test with LOX IMVI melanoma; 121% with SK-MEL-28 melanoma; 98.9% in the test with SK-MEL-2 melanoma; 96.5% in the test on EKVX NSCLC. The growth in the test on SN12C renal is 103%; with UO-31 renal it was 82.9%; with TK-10 renal, 97.8%; with ACHN renal it was 101%; in the test with A498 renal, 104%; in the test on CCRF-CEM leukemia it was 75.7%. Moreover, the growth with MOLT-4 leukemia was 93.3%.
On to `CCCC(=O)OCC1OC(n2cnc3c(=S)nc[nH]c32)C(OC(=O)CCC)C1OC(=O)CCC` (configuration not stated), for which the growth with HCT-15 colon was 56.4%; in the test on HT29 colon it was 35.9%; in the test with SNB-75 CNS, 52.9%; in the test with SNB-19 CNS it was 74.4%; in the test on U251 CNS, 87.6%; in the test with PC-3 prostate, 59.7%. The growth was 38.6% in the test with SK-MEL-5 melanoma; 13.7% in the test with UACC-62 melanoma; 11.7% with LOX IMVI melanoma; 98.2% in the test with SK-MEL-28 melanoma; 12.5% with SK-MEL-2 melanoma; 69.3% in the test on EKVX NSCLC. Moreover, the growth in the test with SN12C renal was 49.9%; with UO-31 renal it was 32.6%; with TK-10 renal, 6.59% (active); with ACHN renal it was 41.5%; in the test on A498 renal it was 30.8%; with CCRF-CEM leukemia it was 24.6%. Further, the growth in the test on MOLT-4 leukemia was 18.6%.
As to `CCCCCCCCCCCC[n+]1ccccc1`, the growth in the test on HCT-15 colon was 39.4%; with HT29 colon it was 1.53% (active); in the test on SNB-75 CNS it was 0.831% (active); in the test on SNB-19 CNS, 8.57% (active); with U251 CNS it was -0.664% (active); with PC-3 prostate, -38.2% (active). The growth with SK-MEL-5 melanoma was -95.3% (active); in the test on UACC-62 melanoma it was -41.9% (active); with LOX IMVI melanoma, -40.9% (active); in the test with SK-MEL-28 melanoma, 21.4%; with SK-MEL-2 melanoma it was -30.4% (active); with EKVX NSCLC, 5.6% (active). Moreover, the growth is 3.89% (active) with SN12C renal; 35% in the test on UO-31 renal; -54.1% (active) in the test with TK-10 renal; 36.2% in the test on ACHN renal; 19% in the test on A498 renal; 1.54% (active) with CCRF-CEM leukemia. In addition, the growth in the test on MOLT-4 leukemia is -19.1% (active).
As to `C[N+](C)(CCOC(c1ccccc1)c1ccccc1)CC(=O)OCc1ccccc1`, the growth in the test on HCT-15 colon was 99.3%; with HT29 colon, 101%; in the test with SNB-75 CNS it was 76%; in the test with SNB-19 CNS, 106%; with U251 CNS it was 106%; in the test on PC-3 prostate it was 98.3%. The growth in the test on SK-MEL-5 melanoma was 98.1%; in the test on UACC-62 melanoma, 104%; in the test on LOX IMVI melanoma, 101%; in the test on SK-MEL-28 melanoma, 106%; in the test with SK-MEL-2 melanoma, 105%; in the test on EKVX NSCLC it was 101%. Besides, the growth was 105% with SN12C renal; 86.9% in the test with UO-31 renal; 96% in the test with TK-10 renal; 111% in the test on ACHN renal; 114% with A498 renal; 122% with CCRF-CEM leukemia. Also, the growth with MOLT-4 leukemia was 116%.
With `O=C(Cc1ccccc1)Nc1nnc(NC2CCN(c3nnc(NC(=O)Cc4ccccc4)s3)CC2)s1`, the growth in the test on HCT-15 colon was 99.4%; in the test on HT29 colon, 94.4%; with SNB-75 CNS, 106%; in the test with SNB-19 CNS, 107%; in the test with U251 CNS, 90.8%; with PC-3 prostate, 87.1%. In addition, the growth in the test with SK-MEL-5 melanoma was 98.7%; with UACC-62 melanoma, 89%; in the test on LOX IMVI melanoma it was 69.2%; with SK-MEL-28 melanoma, 107%; in the test on SK-MEL-2 melanoma it was 122%; with EKVX NSCLC, 90.2%. Further, the growth in the test on SN12C renal was 86%; with UO-31 renal it was 74.4%; with TK-10 renal, 110%; with ACHN renal it was 103%; in the test with A498 renal it was 43.8%; in the test on CCRF-CEM leukemia, 72.4%. Further, in the test with MOLT-4 leukemia, the growth is 91.3%.
